Laboratory results from the supplement of paper PMC6089552.
Hit rate of the full screen: of about 3,200 compounds, about 300 (9.4%) showed activity. This is one part of a sample in which actives are shown more often than they occur.

System: A673/TR/shEF
Test: cell viability (LOESS-normalised, relative to median of negative controls) (log2 ratio); higher = more viable cells (less compound effect), active = hit call of the paper (over 3 MAD below the median)
Conditions: treatment time: 72 h
Summary of the method: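 Viability of A673/TR/shEF Ewing sarcoma cells was determined by CellTiter-Glo luminescence. The cells, at 1,500 per well in 384-well plates, were grown with or without doxycycline from 24 h before compound addition to switch on EWS-FLI1 shRNA knockdown, then exposed for three days to library compounds at two or more concentrations or to DMSO controls. Signals were LOESS-corrected plate by plate, normalised to the negative-control median and log2-transformed.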

[1] = 0.25 µM, library screen: screen1, EWS-FLI1 expression: high (no doxycycline)
[2] = 0.25 µM, library screen: screen1, EWS-FLI1 expression: low (doxycycline-induced shRNA knockdown)
[3] = 2.5 µM, library screen: screen1, EWS-FLI1 expression: high (no doxycycline)
[4] = 2.5 µM, library screen: screen1, EWS-FLI1 expression: low (doxycycline-induced shRNA knockdown)

Measured: cell viability (log2)

COC(=O)[C@@H]1OC(=O)C2OC23[C@@]1(C)CCC1[C@]2(C)C(C[C@@H](O)[C@]13C)C(C)(C)[C@H](OC(C)=O)C[C@@H]2OC(C)=O (stereo partly specified)
inactive: [1] 0.0653 | [2] 0.123 | [3] 0.0967 | [4] 0.0969

COCCN1C(=O)C(=Cc2c(Cl)cccc2Cl)SC1=S
inactive: [1] 0.153 | [2] 0.208 | [3] 0.122 | [4] 0.19

COc1c(C=O)c(O)cc2c1C(=O)c1ccccc1C2=O
inactive: 0.025 µM, library screen: screen1, EWS-FLI1 expression: high (no doxycycline) 0.0865 | 0.025 µM, library screen: screen1, EWS-FLI1 expression: low (doxycycline-induced shRNA knockdown) 0.0031 | [1] 0.118 | [2] -0.13 | [3] 0.0699 | [4] -0.209 | 25 µM, library screen: screen1, EWS-FLI1 expression: high (no doxycycline) 0.0121 | 25 µM, library screen: screen1, EWS-FLI1 expression: low (doxycycline-induced shRNA knockdown) -0.781

COc1cc(C)c2c(=O)c3c(O)cc(O)cc3oc2c1
inactive: [1] -0.0797 | [2] 0.0363 | [3] 0.0175 | [4] 0.108

CC(C)c1c(O)ccc2c1CCC1[C@@](C)(C=O)CCC[C@]21C (stereo partly specified)
inactive: [1] 0.0641 | [2] 0.0754 | [3] 0.163 | [4] 0.289

CC1=C(C(=O)Nc2ccccc2Cl)C(c2ccc(O)cc2)NC(=S)N1 (stereo unspecified)
inactive: [1] 0.145 | [2] -0.0151 | [3] 0.191 | [4] -0.0985

CCN(CC)c1ccc(C2C(C(=O)OC)=C(C)NC(C)=C2C(=O)OC)cc1
inactive: [1] 0.121 | [2] 0.087 | [3] 0.202 | [4] 0.078

CC[C@H](CC[C@@H](C)[C@H]1CC[C@H]2[C@@H]3CC=C4C[C@@H](OC(C)=O)CC[C@]4(C)[C@H]3CC[C@]12C)C(C)C
inactive: [1] 0.121 | [2] 0.139 | [3] 0.109 | [4] 0.182

CCCCCCCCCCCCC(=O)N1CCCCC1CNC(=O)C(N)CCCCN (stereo unspecified)
inactive: 0.25 µM, library screen: screen2, EWS-FLI1 expression: high (no doxycycline) 0.125 | 0.25 µM, library screen: screen2, EWS-FLI1 expression: low (doxycycline-induced shRNA knockdown) 0.1 | 2.5 µM, library screen: screen2, EWS-FLI1 expression: high (no doxycycline) 0.117 | 2.5 µM, library screen: screen2, EWS-FLI1 expression: low (doxycycline-induced shRNA knockdown) 0.072

COc1ccc(CN2CCN(Cc3ccc(C)cc3)CC2)c(OC)c1OC
inactive: [1] 0.0669 | [2] 0.0696 | [3] 0.138 | [4] 0.00566

C=CCc1ccc(O)c(OC)c1
inactive: [1] 0.0882 | [2] 0.124 | [3] 0.127 | [4] 0.12

C=CCc1ccc(OC(=O)c2ccccc2)c(OC)c1
inactive: [1] 0.102 | [2] -0.0537 | [3] 0.111 | [4] 0.0334

N/C(=N\S(=O)(=O)Cc1ccccc1)Nc1nc2ccccc2o1
inactive: [1] 0.0883 | [2] 0.00923 | [3] 0.149 | [4] 0.031
